Sampled rows, rich in hits. Any-hit rate of the full collection: about 1.8%.
PME-1 primary = PME-1 (human) inhibition; recombinant PME-1, FP-Rh probe fluorescence polarization; inhibition, % at 5.9 µM; 320,000 compounds, 0.53% hits; AID 2130;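 active = inhibition above the campaign mean of all compounds plus 3 SD, cut at about 26% in these data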;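 note: competitive labeling of PME-1 active site by serine hydrolase directed probe; 0% = PME-1 with DMSO and 100% = wells lacking PME-1 enzyme; inhibitors block probe labeling so polarization falls and inhibition rises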
LYPLA2 counter = LYPLA2 (human) inhibition in PME1 counter-screen. AID 2177. 320,000 compounds, 0.38% hits. inhibition, % at 5.9 µM. recombinant LYPLA2, FP-Rh probe fluorescence polarization;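 active = inhibition above the screen-wide mean plus 3 SD, limit set per campaign, cut at about 26% in these data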;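 note: 0% = LYPLA2 with DMSO and 100% = wells lacking LYPLA2 enzyme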
GSTO1 inh = GSTO1 inhibition, counter-screen for RBBP9 inhibitors; P78417; recombinant GSTO1, activity-based probe fluorescence polarization; inhibition, % at 5.96 µM; 300,000 compounds, 1.1% hits; AID 1974;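 active = inhibition above the campaign mean inhibition plus 3 SD, cut at about 35% in these data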;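 note: 0% = GSTO1-1 with DMSO and 100% = wells lacking GSTO1-1 enzyme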
LYPLA1 inh = blocks human lysophospholipase 1, a PME1 counter-screen. O75608. recombinant LYPLA1, FP-Rh probe fluorescence polarization. inhibition, % at 5.9 µM. 320,000 compounds, 0.16% hits. AID 2174;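 active = inhibition above the mean of all tested compounds plus 3 SD, set per campaign, cut at about 14% in these data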;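 note: inhibitors block serine hydrolase probe labeling of LYPLA1 so polarization falls; 0% = enzyme with DMSO and 100% = wells lacking LYPLA1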
Fam108B inh = Fam108B inhibition, counter-screen for RBBP9 inhibitors. recombinant Fam108B, FP-Rh probe fluorescence polarization. inhibition, % at 9.51 µM. 300,000 compounds, 0.33% hits;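 active = inhibition above the screen mean inhibition plus 3 SD, computed separately per campaign, cut at about 18% in these data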;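 note: inhibitors lower polarization as less probe binds the enzyme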
PAD4 FP inh = inhibitors of human PAD4 | Q9UM07 | 330,000 compounds, 0.41% hits | inhibition, % at 6.36 µM | recombinant PAD4, RCA probe fluorescence polarization;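 active = percent inhibition above a cutoff equal to the mean of all tested compounds plus 3 SD, cut at about 15% in these data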;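 note: 0% = PAD4 with RCA probe and DMSO and 100% = probe without PAD4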
Target sequence (Q9UM07 whole entry, looked up): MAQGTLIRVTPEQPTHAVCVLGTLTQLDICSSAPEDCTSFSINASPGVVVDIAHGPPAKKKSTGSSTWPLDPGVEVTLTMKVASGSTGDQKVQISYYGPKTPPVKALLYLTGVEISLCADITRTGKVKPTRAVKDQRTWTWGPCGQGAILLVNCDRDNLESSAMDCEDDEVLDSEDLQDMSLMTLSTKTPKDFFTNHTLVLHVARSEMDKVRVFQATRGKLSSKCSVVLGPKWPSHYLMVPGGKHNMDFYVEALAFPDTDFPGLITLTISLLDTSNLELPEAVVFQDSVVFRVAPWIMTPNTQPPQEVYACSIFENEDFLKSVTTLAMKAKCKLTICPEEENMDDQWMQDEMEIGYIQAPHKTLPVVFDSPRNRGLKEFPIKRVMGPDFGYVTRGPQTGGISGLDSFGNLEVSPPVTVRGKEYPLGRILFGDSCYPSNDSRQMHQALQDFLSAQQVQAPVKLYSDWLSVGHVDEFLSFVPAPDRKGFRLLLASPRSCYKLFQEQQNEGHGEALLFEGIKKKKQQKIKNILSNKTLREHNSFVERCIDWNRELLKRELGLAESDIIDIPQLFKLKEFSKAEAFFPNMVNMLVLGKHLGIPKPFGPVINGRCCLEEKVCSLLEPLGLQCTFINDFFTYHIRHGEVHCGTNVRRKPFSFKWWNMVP
GSTO1 inh conf = GSTO1 (human) inhibition, confirmation; shares compounds with GSTO1 inh; recombinant GSTO1, probe fluorescence polarization; inhibition, % at 5.96 µM; 2,400 compounds, 54% hits; AID 2176;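 active = inhibition above the primary screen's cutoff, its mean inhibition plus 3 SD, cut at about 35% in these data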;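 note: loss of polarization as inhibitors block binding of rhodamine sulfonate ester activity probe; 0% = GSTO1 with DMSO and 100% = wells lacking GSTO1 enzyme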
* = called active by the depositor.

How did O=C1C(Cl)=C(NCCN2CCCCC2)C(=O)c2ccccc21 do in these assays?
PME-1 primary: 4; LYPLA2 counter: 4; GSTO1 inh: 71*; LYPLA1 inh: -1; Fam108B inh: 4; PAD4 FP inh: -3; GSTO1 inh conf: 52*

What do the screens show for `CC(=O)NN1C(=O)c2ccccc2NC1c1ccc([N+](=O)[O-])o1` (stereo not drawn)?
PME-1 primary: -2; LYPLA2 counter: 5; GSTO1 inh: 17; LYPLA1 inh: 1; Fam108B inh: 1; PAD4 FP inh: -1

How did Cc1ccc(C(=O)N2N=C(c3cccc(NS(C)(=O)=O)c3)CC2c2cccs2)cc1 (stereo not drawn) do in these assays?
PME-1 primary: -3; LYPLA2 counter: 0; GSTO1 inh: -6; LYPLA1 inh: -7; Fam108B inh: -2; PAD4 FP inh: 3

Results for COc1ccc(CN2CC(C(=O)NCCCN3CCCC(C)C3)CC2=O)cc1 (stereo not drawn) ?
PME-1 primary: 3; LYPLA2 counter: 1; GSTO1 inh: 9; LYPLA1 inh: -1; Fam108B inh: 3; PAD4 FP inh: 1

How did Nc1cc(N)c(OCC(F)(F)F)cc1OCC(F)(F)F do in these assays?
PME-1 primary: 14; LYPLA2 counter: 6; GSTO1 inh: 80*; LYPLA1 inh: -1; Fam108B inh: 10; PAD4 FP inh: 55*; GSTO1 inh conf: 64*

How did COc1cc(/C=C/C(=O)O)cc(S(=O)(=O)N2CCc3ccccc3C2)c1OC do in these assays?
PME-1 primary: -2; LYPLA2 counter: 0; GSTO1 inh: 8; LYPLA1 inh: -1; Fam108B inh: -3; PAD4 FP inh: 2

What do the screens show for `CCCC(=O)Nc1ccc(C(=O)NNC(=S)NC(=O)c2ccc(Br)o2)cc1`?
PME-1 primary: 0; LYPLA2 counter: -2; GSTO1 inh: 44*; LYPLA1 inh: 0; Fam108B inh: 3; PAD4 FP inh: 0; GSTO1 inh conf: 13

Results for CN(C(=O)c1ccc(NC(=O)Cc2cccc(NC(=O)C3CCCN(C(=O)C4CCCCC4)C3)c2)cc1)C1CCCC1 (stereo not drawn) ?
PME-1 primary: 4; LYPLA2 counter: 1; LYPLA1 inh: -1; PAD4 FP inh: -3

How did Cc1ccc(S(=O)(=O)Nc2ccc(C(=O)N3CCN(c4ccccc4O)CC3)cc2)cc1[N+](=O)[O-] do in these assays?
PME-1 primary: 6; LYPLA2 counter: -2; GSTO1 inh: -3; LYPLA1 inh: -1; Fam108B inh: 2; PAD4 FP inh: 0

What do the screens show for `O=c1c2ccccc2oc2ccc(-c3ccc4cc[nH]c4c3)cc12`?
PAD4 FP inh: -4

How did O=C1C=CC(=O)C(C2=C3C(=O)N(CCc4ccccc4)CC(=O)N3CCC2)=C1 do in these assays?
PME-1 primary: -4; LYPLA2 counter: -3; GSTO1 inh: 75*; LYPLA1 inh: 1; Fam108B inh: 2; PAD4 FP inh: -1; GSTO1 inh conf: 7

What do the screens show for `COc1cc2c(cc1NC(=O)Nc1ccc(C)cc1)oc1ccccc12`?
PME-1 primary: 12; LYPLA2 counter: -18; GSTO1 inh: -14; LYPLA1 inh: -7; Fam108B inh: 5; PAD4 FP inh: 1

What do the screens show for `COc1ccc(-n2nc3ccc(N)cc3n2)cc1Cl`?
PME-1 primary: 10; LYPLA2 counter: 9; GSTO1 inh: 53*; LYPLA1 inh: 8; Fam108B inh: 13; PAD4 FP inh: -4; GSTO1 inh conf: 49*

Results for CCC(=O)N1CCN(c2ccc(NC(=O)COc3ccc(C)cc3C)cc2)CC1 ?
PME-1 primary: -7; LYPLA2 counter: -1; GSTO1 inh: 0; LYPLA1 inh: 4; Fam108B inh: -2; PAD4 FP inh: -3

What do the screens show for `Cc1sc(=NC(=O)c2ccco2)n(C)c1-c1ccccc1`?
PME-1 primary: 2; LYPLA2 counter: 0; GSTO1 inh: -1; LYPLA1 inh: -3; Fam108B inh: 0; PAD4 FP inh: -9

How did CCN(CC)CCNC(=O)c1ccc(N2CCCCC2)c(NS(=O)(=O)c2ccc(C)cc2)c1 do in these assays?
PME-1 primary: -2; LYPLA2 counter: -2; GSTO1 inh: 24; LYPLA1 inh: 0; Fam108B inh: -1; PAD4 FP inh: 1

Results for Cc1cccc(OCC(=O)N2CCN(C(=O)COc3ccc(Cl)cc3)CC2)c1 ?
PME-1 primary: 1; LYPLA2 counter: 20; GSTO1 inh: 9; LYPLA1 inh: 4; Fam108B inh: 3; PAD4 FP inh: -2

Results for Cc1cc([N+](=O)[O-])cc2c1NC(=O)C2(O)N1CCOCC1 (stereo not drawn) ?
PME-1 primary: 7; LYPLA2 counter: 3; GSTO1 inh: 38*; LYPLA1 inh: -1; Fam108B inh: 4; PAD4 FP inh: -5; GSTO1 inh conf: 15

How did O=C1Nc2ccccc2/C1=N\N=C\c1ccc(O)c(O)c1 do in these assays?
PME-1 primary: 2; LYPLA2 counter: -4; GSTO1 inh: 69*; LYPLA1 inh: -4; Fam108B inh: 9; PAD4 FP inh: 2; GSTO1 inh conf: 11

What do the screens show for `COc1ccc2c(c1)c1nc3n(c(=O)c1n2CC(=O)Nc1cc(C)[nH]n1)CCS3`?
PME-1 primary: -4; LYPLA2 counter: 6; GSTO1 inh: 92*; LYPLA1 inh: 2; Fam108B inh: 2; PAD4 FP inh: 0; GSTO1 inh conf: 4

How did COc1ccc(COCC(O)CN2CCC(CN3C(=O)c4cccc5cccc(c45)C3=O)CC2)cc1OC (stereo not drawn) do in these assays?
PME-1 primary: 3; LYPLA2 counter: 5; GSTO1 inh: -2; LYPLA1 inh: 3; Fam108B inh: 0; PAD4 FP inh: -4

Results for Cc1ccc2c(CC(=O)NCCc3ccc(S(N)(=O)=O)cc3)coc2c1 ?
PME-1 primary: 0; LYPLA2 counter: -3; GSTO1 inh: 1; LYPLA1 inh: 0; Fam108B inh: -1; PAD4 FP inh: -2

What do the screens show for `O=C(NC1CCCCC1)Oc1cccc2ccccc12`?
PME-1 primary: 4; LYPLA2 counter: -2; GSTO1 inh: 3; LYPLA1 inh: 1; Fam108B inh: -3; PAD4 FP inh: -1

How did O=C(OCc1ccc(F)cc1)c1ccc2c(c1)-c1ccccc1C2=O do in these assays?
PME-1 primary: 0; LYPLA2 counter: -4; GSTO1 inh: -3; LYPLA1 inh: -3; Fam108B inh: 0; PAD4 FP inh: 1

How did CCOC(=O)c1cccc(C(=O)Nc2nc3ccc(OC)cc3s2)n1 do in these assays?
PME-1 primary: -43; LYPLA2 counter: -6; GSTO1 inh: 53*; LYPLA1 inh: 1; Fam108B inh: -6; PAD4 FP inh: -7; GSTO1 inh conf: 5

How did Oc1ccc(C2CNCc3sccc32)cc1O (stereo not drawn) do in these assays?
PME-1 primary: 0; LYPLA2 counter: -1; GSTO1 inh: 49*; LYPLA1 inh: -4; Fam108B inh: 1; PAD4 FP inh: 4; GSTO1 inh conf: 7

Source: PubChem (The Scripps Research Institute Molecular Screening Center)
